Reference: PubChem BioAssay AID588511 (Johns Hopkins Ion Channel Center, 2011)
Out of some 310,000 compounds screened, about 3,600 (1.2%) were called active.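 The calls were made as follows: active = ratio plate-corrected score three or more library SD toward inhibition, starting fluorescence score within five deviations; inactive = the rest.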 The full list was thinned out, with actives kept by preference.

Target: Anoctamin-1 (Mus musculus) (UniProt Q8BHY3)
Assay: TMEM16A chloride channel inhibitors, primary screen, cell-based, HTS (AID 588511);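 as to normalized B-score (activity score, 25-100; higher = stronger inhibition): score derived from kinetic fluorescence span divided by baseline fluorescence per well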
Settings: HEK293 TMEM16A/YFP iodide influx fluorescence, ionomycin; at 10 µM

Sequence of Anoctamin-1 (Mus musculus) (Q8BHY3 whole entry, looked up): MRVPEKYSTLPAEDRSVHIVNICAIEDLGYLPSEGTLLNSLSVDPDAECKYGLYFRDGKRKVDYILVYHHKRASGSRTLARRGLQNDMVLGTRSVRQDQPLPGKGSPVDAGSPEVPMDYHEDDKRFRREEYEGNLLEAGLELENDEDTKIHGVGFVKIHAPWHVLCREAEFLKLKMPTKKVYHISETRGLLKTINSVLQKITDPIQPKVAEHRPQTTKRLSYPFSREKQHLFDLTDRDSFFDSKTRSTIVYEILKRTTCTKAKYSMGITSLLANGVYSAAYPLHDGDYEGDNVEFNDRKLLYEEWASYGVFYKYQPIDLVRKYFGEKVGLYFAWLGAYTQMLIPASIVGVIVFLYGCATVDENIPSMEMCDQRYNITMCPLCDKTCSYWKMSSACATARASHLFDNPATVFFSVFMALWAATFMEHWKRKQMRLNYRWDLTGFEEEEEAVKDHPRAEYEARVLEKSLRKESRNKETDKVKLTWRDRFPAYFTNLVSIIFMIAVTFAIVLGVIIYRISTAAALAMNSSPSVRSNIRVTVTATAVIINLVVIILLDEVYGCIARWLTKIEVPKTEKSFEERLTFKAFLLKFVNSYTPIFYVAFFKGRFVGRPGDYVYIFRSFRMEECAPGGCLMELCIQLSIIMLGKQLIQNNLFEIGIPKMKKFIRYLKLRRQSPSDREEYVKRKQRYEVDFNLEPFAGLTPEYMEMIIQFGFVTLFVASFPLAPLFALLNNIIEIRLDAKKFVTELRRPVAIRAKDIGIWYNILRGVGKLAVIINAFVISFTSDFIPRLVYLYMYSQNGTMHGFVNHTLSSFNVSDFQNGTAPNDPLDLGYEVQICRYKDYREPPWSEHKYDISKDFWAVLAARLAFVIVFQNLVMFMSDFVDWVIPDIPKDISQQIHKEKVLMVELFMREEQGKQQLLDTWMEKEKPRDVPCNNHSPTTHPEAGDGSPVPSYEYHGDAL

Row | SMILES | normalized B-score (activity score, 25-100; higher = stronger inhibition)
1 | Nc1nc(SCC(=O)Nc2cc(C(F)(F)F)ccc2Cl)[nH]c(=O)c1NC(=O)c1ccco1 | inactive
2 | O=C(C1CCCO1)N1CCN(S(=O)(=O)c2ccc(Br)cc2)CC1 (stereo unspecified) | inactive
3 | COc1ccccc1-n1cnc2cc(NS(=O)(=O)c3ccccc3)ccc21 | inactive
4 | CCCCC(=O)NNC(=S)NC(=O)C(c1ccccc1)c1ccccc1 | 25 (active)
5 | CCOC(=O)N1CC=C2C(C#N)=C(N)C(C#N)(C#N)[C@H](c3cccs3)[C@H]2C1 | 25 (active)
6 | CCc1c(C)sc(NC(=O)c2cccs2)c1C(N)=O | inactive
7 | CCCCCCOC(=O)NCC(O)c1ccccc1 (stereo unspecified) | inactive
8 | CC(C)CC(CCc1ccccc1)OS(N)(=O)=O (stereo unspecified) | inactive
9 | Cn1c(SCc2ccc(F)cc2)nnc1-c1ccncc1 | inactive
10 | Cc1ccc(C)c(N2CCN(C(=O)CCCCCn3c(=S)[nH]c4ccc(N5CCOCC5)cc4c3=O)CC2)c1 | inactive
11 | COc1ccc(S(=O)(=O)NCCc2c[nH]c3ccccc23)cc1OC | inactive
12 | Cc1cc(=O)oc2cc(OCC3CC(c4ccccc4Cl)=NO3)ccc12 (stereo unspecified) | inactive
13 | S=C(NCCc1ccccc1)Nc1ccccc1 | inactive
14 | O=C(NC(=S)Nc1ccc(Cl)c(C(=O)O)c1)c1cncc(Br)c1 | inactive
15 | Cc1cc(C=O)c(C)n1-c1ccc(NC2CCCCC2)c([N+](=O)[O-])c1 | 100 (active)
16 | Cc1cccc2c1cnn2C(=O)CCC(=O)NC1CCCCC1 | inactive
17 | CSc1cccc(NC(=S)N(Cc2ccccc2)Cc2ccccn2)c1 | inactive
18 | CC(OC(=O)c1ccc(-n2cnnn2)cc1)C(=O)NCc1ccccc1 (stereo unspecified) | inactive
19 | COCCn1c(=O)[nH]c(=O)c2cc(C(=O)c3cc(OC)ccc3O)cnc21 | inactive
20 | O=C(CCCN1CCc2[nH]c3ccc(F)cc3c2C1)c1ccc(F)cc1 | inactive
21 | COc1ccc2[nH]cc(/C=C(/C#N)S(=O)(=O)c3ccccc3)c2c1 | 100 (active)
22 | CCOC(=O)C1=C(CN2CCc3ccccc32)NC(=O)NC1c1cccc([N+](=O)[O-])c1 (stereo unspecified) | 25 (active)
23 | Cc1ccccc1CSc1nnc(CCCCCNC(=O)OC(C)(C)C)o1 | 100 (active)

Row | SMILES | normalized B-score (activity score, 25-100; higher = stronger inhibition)
24 | CCCCN1C(N)=NC[C@@H]1Cc1ccccc1 | inactive
25 | COc1ccc(NCc2nnc(SCc3ccccc3)n2-c2ccc(OC)cc2)cc1 | inactive
26 | COC(=O)C1=C(C)NC2=C(C(=O)c3ccccc32)C1c1ccc(-c2ccc(C(=O)O)cc2)o1 (stereo unspecified) | 25 (active)
27 | CC(=O)N1CCc2cc(S(=O)(=O)NC3CCCCC3)ccc21 | inactive
28 | COc1ccc(Nc2nc(N)nc(CSC(=S)N3CCC(C)CC3)n2)cc1 | inactive
29 | COc1ccc(OC)c2sc(NC(=O)C3COc4ccccc4O3)nc12 (stereo unspecified) | inactive
30 | Cc1ccc(C(=O)CSc2ccccc2C(=O)O)cc1 | inactive
31 | CC(=O)c1cccc(NC(=O)N2CCCC2C(=O)NCCc2ccccc2)c1 (stereo unspecified) | inactive
32 | O=C(Nc1nc2ccccc2s1)c1ccc2c(c1)OCO2 | inactive
33 | COC(=O)CCSc1cc([N+](=O)[O-])cc2c1c(C1OCCS1)nn2-c1ccccc1 (stereo unspecified) | inactive
34 | COc1cccc(CNS(=O)(=O)c2ccc3c(c2)CC(C)N3C(C)=O)c1 (stereo unspecified) | inactive
35 | c1ccc(Cc2cc[n+](Cc3ccccc3)cc2)cc1 | inactive
36 | COC(=O)c1ccccc1NC(=O)c1ccccc1NS(C)(=O)=O | inactive
37 | Cn1c(SCC(=O)N2CCCCC2)nc2c(c1=O)SCC2 | inactive
38 | O=c1cc(C(F)(F)F)[nH]c(=O)n1C1CCCCC1 | 25 (active)
39 | CCCc1cc(C(=O)N2CCCC(CO)(CCCc3ccccc3)C2)n(C)n1 (stereo unspecified) | inactive
40 | CCc1cc2c(NC(Cc3ccccc3)C(=O)O)ncnc2s1 (stereo unspecified) | inactive
41 | Cc1csc(NC(=S)Nc2cccc(Cl)c2)n1 | inactive
42 | COc1ccccc1Oc1ccc(S(=O)(=O)Nc2cccnc2)cc1 | inactive
43 | COC(=O)c1ccccc1NS(=O)(=O)c1ccc2[nH]c(=O)[nH]c2c1 | inactive
44 | CCCOc1ccc(C2=CSC3=NCCN23)cc1Cl | inactive
45 | CCCCNC(=O)c1ccccc1NC(=O)c1ccccc1N(C)S(C)(=O)=O | inactive
46 | Cc1ccccc1NC(=O)CNc1ccccc1N1CCCCC1 | inactive

Row | SMILES | normalized B-score (activity score, 25-100; higher = stronger inhibition)
47 | CC1CCCCN1C(=O)Cn1c(=O)oc2cc(S(=O)(=O)N3CCCCC3)ccc21 (stereo unspecified) | inactive
48 | CO[C@@H]1[C@@H](OC(N)=O)[C@@H](O)C(Oc2ccc3c(O)c(NC(=O)c4ccc(O)c(CC=C(C)C)c4)c(=O)oc3c2C)OC1(C)C (stereo partly specified) | inactive
49 | CC1CC(C)(C)n2c(O)c(N=NC(N)=S)c3cccc1c32 (stereo unspecified) | inactive
50 | C=C(C)c1cccc(C(C)(C)NC(=O)N2CCN(c3ncccn3)CC2)c1 | inactive
51 | CCOc1ncccc1C(=O)N(C)CC(=O)Nc1ccc(F)cc1 | inactive
52 | O=C(CCc1ccccc1)Nc1ncc([N+](=O)[O-])s1 | inactive
53 | CC(=O)N/N=C(\C)c1ccc(Br)cc1Br | inactive
54 | COc1ccc(CCC(=O)c2ccc(OC)cc2)cc1 | 100 (active)
55 | CC(C)OCCCNc1ncnc2c1[nH]c1ccc(F)cc12 | 100 (active)
56 | O=C(Cc1cccs1)NCc1cccc(C(F)(F)F)c1 | inactive
57 | CCC(C)c1ccccc1N1CC(C(=O)N2CCN(S(=O)(=O)c3ccc(F)cc3)CC2)CC1=O (stereo unspecified) | inactive
58 | Cc1cc(C)n(CC(=O)Nc2ccc([N+](=O)[O-])cc2)n1 | inactive
59 | CN(CC(=O)Nc1cccc(F)c1)CC(=O)Nc1cccc([N+](=O)[O-])c1 | inactive
60 | O=C(O)C1=NN(c2c(F)c(F)cc(F)c2F)C(=O)CC1 | inactive
61 | O=C(/C=C/c1ccco1)NC(=S)N1CCCCC1 | inactive
62 | COc1ccc(NC(=O)CN(C)CC(=O)Nc2cccc(C(F)(F)F)c2)cc1 | inactive
63 | COc1ccc(CN(C)C(=O)CC(c2ccccc2)c2ccccc2)cc1 | 25 (active)
64 | CCc1c(C)nc(SCC(=O)NC2CCCC2)[nH]c1=O | inactive
65 | CCOc1cc(/C=C2/C(=N)N3OC(C)=CC3=NC2=O)ccc1OC | inactive
66 | COCCCN1C(=O)c2ccc(C(=O)OCC(=O)NCc3ccccc3OC)cc2C1=O | inactive
67 | S=C(Nc1cccc(Cl)c1)Nc1ccc2c(c1)OCCO2 | inactive
68 | CCCCCCCCCCOC(=O)Cn1c(COc2cccc(OC)c2)[n+](C)c2ccccc21 | inactive
69 | CSc1nnc2c(n1)OC(c1ccsc1)N(C(C)=O)c1ccccc1-2 (stereo unspecified) | 100 (active)

Row | SMILES | normalized B-score (activity score, 25-100; higher = stronger inhibition)
70 | CCCCn1c(SCc2ncc(-c3ccccc3)o2)nc2cc(S(N)(=O)=O)ccc21 | 25 (active)
71 | Cc1ccc(C)n1-c1ccncc1 | inactive
72 | O=c1c(-c2cccc(Cl)c2)c[nH]n1-c1ccccc1 | inactive
73 | COc1ccc(-n2c(C)cc(C(=O)CSc3nnc(-c4cccs4)o3)c2C)cc1 | 100 (active)
74 | CC(=O)Nc1ccc(NC(=O)CSc2nnnn2-c2ccccc2F)cc1 | inactive
75 | COC(=O)c1c(C)c(C)nc(N)c1C#N | inactive
76 | Cc1ccc([C@@H]2CC=C(C(=O)O)[C@H](c3cccc(Cl)c3)N2S(=O)(=O)c2ccc(C)cc2)cc1 | inactive
77 | CCN(CC)C(=O)CSC(Nc1cccc(F)c1)=C(C#N)C#N | inactive
78 | Cc1oc2nc(SCC(=O)Nc3ccc(S(N)(=O)=O)cc3)nc(NC(=O)c3ccccc3)c2c1C | inactive
79 | COc1cccc(-c2nnc(NC(=O)c3ccc(S(=O)(=O)N(CC(C)C)CC(C)C)cc3)o2)c1 | 100 (active)
80 | O=C(Nc1ccccc1F)c1ccccc1-c1ccccc1 | inactive
81 | O=C(NCCC1CCCCN1S(=O)(=O)c1ccccc1)C(=O)NCC1CCCO1 (stereo unspecified) | inactive
82 | CNC(=O)c1[nH]cnc1C(=O)N[C@@H](CC(C)C)C(=O)OCc1ccccc1 | 25 (active)
83 | CC1Cc2ccccc2N1S(=O)(=O)c1ccc(Cl)nc1 (stereo unspecified) | inactive
84 | CCOCCCNC(=O)c1cn(CC(C)C)c(=O)c2c1c1ccccc1n2C | inactive
85 | CC(C)NC(=O)/C(C#N)=C\c1ccc(N(C)C)c(Br)c1 | inactive
86 | Cc1cc(-c2ccc(C)c(S(=O)(=O)NC(C)Cc3ccco3)c2)on1 (stereo unspecified) | inactive
87 | Cc1ccccc1CN1CCNC(=O)C1CC(=O)NCCC1=CCCCC1 (stereo unspecified) | inactive
88 | CCOC(=O)c1cc(NC(=O)c2cccnc2)ccn1 | inactive
89 | O=[N+]([O-])c1cc(Cl)cc(/C=N/NC(=S)Nc2cc(S(=O)(=O)N3CCOCC3)ccc2Cl)c1O | 100 (active)
90 | C=CCNC(=O)C1CC2c3ccccc3C1c1ccccc12 (stereo unspecified) | inactive
91 | CCOC(=O)C1=C(CN2CCCCCC2)NC(=O)NC1c1cccc([N+](=O)[O-])c1 (stereo unspecified) | inactive
92 | COc1ccc(C(=O)OCC(=O)Nc2ccc3[nH]c(=O)[nH]c3c2)c(OC)c1OC | inactive

Row | SMILES | normalized B-score (activity score, 25-100; higher = stronger inhibition)
93 | COC(=O)CNS(=O)(=O)c1ccc(OC)cc1 | inactive
94 | Cc1ccc(S(=O)(=O)NC2CCCCCC2)cc1C(N)=O | inactive
95 | NC(=O)c1c(NC(=O)c2ccccc2)sc2c1CCCC2 | inactive
96 | CC(C(=O)Nc1ccccc1-c1ccccc1)N1CCOCC1 (stereo unspecified) | inactive
97 | O=C(O)c1ccccc1NC(=O)c1ccccc1-c1ccccc1C(=O)O | inactive
98 | CCSc1nsc(NC(=O)Nc2ccccc2OC)n1 | inactive
99 | Cc1nc(C)c(-c2csc(NCCc3ccccc3)n2)s1 | 100 (active)
100 | Clc1ccc(-c2nc3ccccn3c2CN2CCSCC2)cc1 | inactive
101 | CCCOc1ccccc1C1CC(=O)Nc2cc3c(cc21)OCO3 (stereo unspecified) | 25 (active)
102 | CC(C)CCNC(=O)CC1C(=O)N(Cc2ccccc2)C(C)c2nc3ccccc3n21 (stereo unspecified) | inactive
103 | S=C(NCc1cccs1)Nc1ccc(Cl)cc1 | 25 (active)
104 | CCNC(=O)NNC(=O)C1CC(c2cccs2)=NO1 (stereo unspecified) | inactive
105 | Cc1ccc(NC(=O)CN2C(=O)NC(C)(c3ccc(Cl)cc3)C2=O)c(Br)c1 (stereo unspecified) | inactive
106 | CSc1cccc(NC(=S)N(C(C)C)C(C)c2ccccn2)c1 (stereo unspecified) | 25 (active)
107 | O=C(CC1C(=O)NCCN1CC(c1ccccc1)c1ccccc1)NCCc1cn[nH]c1 (stereo unspecified) | inactive
108 | CC1CCCCN1CCCNC(=O)Cn1ncc2c([nH]c3ccccc32)c1=O (stereo unspecified) | inactive
109 | COc1cccc(/C=C/C(=O)Nc2ccc3c(c2)OCCO3)c1 | inactive
110 | CC(C)COc1ccc(C(=O)OCC(=O)NCCC2=CCCCC2)cc1 | inactive
111 | Nc1nnc(SCC(=O)OCc2ccc(Cl)c(Cl)c2)s1 | inactive
